PubChem BioAssay (Tox21)
Results filed as inconclusive are left out. Activity calls are given as the source filed them. Unless noted, calls come from the whole dose curve; as a rule, active = well fitted curve in the direction sought with a large enough effect in the repeat runs; inconclusive = weak or mixed curves; inactive = no such curve, though single readings can be large; an effect the other way counts as inactive or inconclusive.

Experiments:
[1] = qHTS assay for small molecule agonists of the p53 signaling pathway (AID 651631; calls by dose curve; note: nearly all actives have a fitted effect of over 15% in size)
How it was run: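 Quantitative high-throughput format: 4,000 p53RE-bla HCT-116 cells/well, 5 h pre-incubation, 16 h compound exposure at 37 °C, 2 h room-temperature substrate step, fluorescence intensity measured.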

[2] = qHTS assay for small molecules that induce genotoxicity in human embryonic kidney cells expressing luciferase-tagged ATAD5 (AID 651632); note: nearly all actives have a fitted effect of over 15% in size
How it was run: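 HEK293T cells carrying a luciferase reporter tagged to ATAD5 were exposed to compound or DMSO vehicle for 16 hr at 37C, 5% CO2. Amplite was added, and after 30 min at room temperature luciferase activity was read as a marker of ATAD5 induction.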

[3] = qHTS assay for small molecule agonists of the p53 signaling pathway - cell viability (AID 651633; calls by dose curve;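 note: p53RE-bla HCT reporter cells with a stable beta-lactamase p53 reporter; series mostly up to about 83 µM; nearly all actives have a fitted effect of over 30% in size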)
How it was run: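 p53RE-bla cells, seeded at 4,000 per well and rested 5 h at 37 C/5% CO2, received compounds in DMSO for 16 h at 37 C. CellTiter-Glo was then added, and luminescence was read after 30 min at room temperature to gauge cytotoxicity.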

[4] = qHTS assay for small molecules that induce genotoxicity in human embryonic kidney cells expressing luciferase-tagged ATAD5 - cell viability (AID 651634; calls by dose curve; note: nearly all actives have a fitted effect of over 25% in size)
How it was run: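 HEK293T cells expressing luciferase-tagged ATAD5 were exposed to compound or DMSO for 15.5 hr at 37C, 5% CO2. Viability was then read as live-cell protease activity by CellTiter-Fluor fluorescence after 30 min at 37C.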

[5] = qHTS assay for small molecule disruptors of the mitochondrial membrane potential - cell viability (AID 720634; calls by dose curve;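 note: human HepG2 liver cancer cells; series mostly up to about 83 µM; nearly all actives have a fitted effect of over 20% in size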)
How it was run: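 HepG2 cells seeded overnight at 37 C, then exposed to compound or DMSO for 1 hr at 37 C, 5% CO2. m-MPI dye added, then CellTiter-Glo for 30 min at room temperature; viability read as ATP luminescence.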

[6] = qHTS assay for small molecule disruptors of the mitochondrial membrane potential (AID 720635); note: potency is the fitted concentration of half-maximal effect
How it was run: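 HepG2 cells (2,000/well) attached overnight at 37C, then took compound for 1 hr at 37C, 5% CO2. Mito-MPS dye was added for 30 min; fluorescence was read at 490/535 nm (monomers) and 540/590 nm (aggregates).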

[7] = qHTS assay to test for compound auto fluorescence at 590 nm (red) in HepG2 cells (AID 720674)
How it was run: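 Rose Bengal sodium served as the red fluorophore standard. HepG2 monolayers (overnight attachment, MEM with 10% FBS) were exposed to test compounds for 1 hr at 37 C and read at Ex 540/Em 590 nm.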

[8] = qHTS assay to test for compound auto fluorescence at 535 nm (green) in HepG2 cells (AID 720675)
[9] = qHTS assay to test for compound auto fluorescence at 460 nm (blue) in HEK293 cells (AID 720678)
How it was run: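 Intrinsic compound fluorescence is recorded in live HEK293 cultures after overnight incubation at 37C, 5% CO2, using excitation 405 nm and emission 460 nm. Values are referenced to triamterene.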

[10] = qHTS assay to test for compound auto fluorescence at 590 nm (red) in HEK293 cells (AID 720679)
How it was run: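 Red autofluorescence, HEK293 cells: 2,000 cells/well; attach 4-5 hr 37C; add 23 nL cpd or DMSO; incubate o/n 37C 5% CO2; read Ex540/Em590; Rose Bengal sodium reference.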

[11] = qHTS assay to test for compound auto fluorescence at 535 nm (green) in HEK293 cells (AID 720680)
[12] = qHTS assay to test for compound auto fluorescence at 460 nm (blue) in HEK293 cell free culture (AID 720681)
How it was run: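 Test compounds were pinned into cell-free culture medium (DMEM with 10% FBS) and fluorescence was read directly at Ex/Em 405/460 nm. Signals were expressed as fluorescence equivalents of triamterene, with DMSO vehicle as control.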

[13] = qHTS assay to test for compound auto fluorescence at 535 nm (green) in HEK293 cell free culture (AID 720682)
How it was run: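 Measurement is a direct plate read of green fluorescence (485 nm in, 535 nm out) after compound addition to serum-supplemented DMEM lacking cells, with fluorescein used to express intensities.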

[14] = qHTS assay to test for compound auto fluorescence at 590 nm (red) in HEK293 cell free culture (AID 720683)
How it was run: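 Tox21 10K library compounds were pinned into cell-free DMEM with 10% FBS and fluorescence was read at excitation 540 nm. Activity is expressed as Rose Bengal sodium equivalency.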

[15] = qHTS assay to test for compound auto fluorescence at 460 nm (blue) in HepG2 cell free culture (AID 720685)
How it was run: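 Compound (23 nL) or DMSO pinned into cell-free MEM with 10% FBS; blue fluorescence read at 405/460 nm excitation/emission, expressed as auto-fluorescence equivalency to triamterene.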

[16] = qHTS assay to test for compound auto fluorescence at 535 nm (green) in HepG2 cell free culture (AID 720686)
[17] = qHTS assay to test for compound auto fluorescence at 460 nm (blue) in HepG2 cells (AID 720687)
How it was run: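 Cells (2,000/well in MEM with 10% FBS) attached overnight at 37 C, then were exposed to compound or DMSO for 1 hr at 37 C, 5% CO2. Fluorescence read at Ex/Em 405/460 nm, expressed as triamterene-equivalent signal.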

[18] = qHTS assay to test for compound auto fluorescence at 590 nm (red) in HepG2 cell free culture (AID 720684)
How it was run: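 Red fluorescence (540 nm excitation, 590 nm emission) was measured after compound transfer into cell-free MEM supplemented with 10% FBS. Values are equivalencies against Rose Bengal sodium.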

[19] = biological target: Glucocorticoid receptor (Homo sapiens) (UniProt P04150); experiment: qHTS assay to identify small molecule agonists of the glucocorticoid receptor (GR) signaling pathway (AID 720691; active = well fitted activation curve with a large enough effect in the signal ratio in the repeat runs, not every such curve was filed as active; the % refers to the signal ratio)
Chain of Glucocorticoid receptor (Homo sapiens) (P04150 whole entry, looked up): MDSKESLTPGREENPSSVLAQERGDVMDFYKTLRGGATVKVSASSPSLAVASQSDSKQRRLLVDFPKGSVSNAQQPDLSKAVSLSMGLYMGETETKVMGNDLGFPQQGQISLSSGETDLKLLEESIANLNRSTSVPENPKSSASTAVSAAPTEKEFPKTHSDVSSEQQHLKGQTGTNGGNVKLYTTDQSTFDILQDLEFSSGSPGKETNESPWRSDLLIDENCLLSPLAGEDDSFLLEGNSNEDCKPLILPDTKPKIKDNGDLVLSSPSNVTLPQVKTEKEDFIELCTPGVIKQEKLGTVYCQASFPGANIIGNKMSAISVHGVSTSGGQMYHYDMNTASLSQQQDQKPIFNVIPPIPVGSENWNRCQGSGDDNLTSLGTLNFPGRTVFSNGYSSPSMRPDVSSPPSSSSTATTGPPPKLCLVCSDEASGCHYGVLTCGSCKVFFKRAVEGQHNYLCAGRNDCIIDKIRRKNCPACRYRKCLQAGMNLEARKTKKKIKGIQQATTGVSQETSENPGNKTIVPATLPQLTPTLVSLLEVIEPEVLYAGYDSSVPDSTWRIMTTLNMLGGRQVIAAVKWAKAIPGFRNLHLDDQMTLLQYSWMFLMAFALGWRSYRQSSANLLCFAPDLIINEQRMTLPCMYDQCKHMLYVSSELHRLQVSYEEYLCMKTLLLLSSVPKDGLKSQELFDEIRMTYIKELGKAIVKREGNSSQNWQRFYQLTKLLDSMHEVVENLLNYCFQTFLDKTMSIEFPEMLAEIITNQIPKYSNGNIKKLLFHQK
How it was run: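 GR-bla HeLa cells (beta-lactamase reporter under glucocorticoid response element) were plated 4 h at 37 C/5% CO2, given compounds in DMSO, and incubated 18 h at 37 C. LiveBLAzer B/G FRET substrate was added for 2 h at room temperature, then fluorescence intensity read.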

[20] = biological target: Glucocorticoid receptor (Homo sapiens) (UniProt P04150); experiment: qHTS assay to identify small molecule antagonists of the glucocorticoid receptor (GR) signaling pathway (AID 720692; active = well fitted inhibition curve with a large enough effect in the signal ratio in the repeat runs, not every such curve was filed as active; the % refers to the signal ratio)
How it was run: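 GR-bla HeLa cells (beta-lactamase reporter under glucocorticoid response element) were pre-plated 4 h at 37 C, treated with compounds plus 5 nM dexamethasone (final) for 18 h, then read by LiveBLAzer B/G FRET fluorescence after 2 h.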

Measured: Potency

CC(C)CCCCCCc1ccc(OCCOCCO)cc1
not listed: [18] | [19] | [20]
inactive: all other assays above

FC(F)(F)c1ccccc1
not listed: [19] | [20]
inactive: all other assays above

CCCCCOc1ccc(C2SC(=O)NC2=O)cc1OCC (stereo not drawn)
active: [6] 29.8 µM
not listed: [19] | [20]
inactive: all other assays above

C=CCc1cc(OC)c(O)c(C(=O)NCCO)c1
not listed: [20]
inactive: all other assays above

C[C@@H]1CN(c2c(F)c(N)c3c(=O)c(C(=O)O)cn(C4CC4)c3c2F)C[C@H](C)N1
not listed: [19] | [20]
inactive: all other assays above

CC(=O)OC(C)OC(C)=O
not listed: [20]
inactive: all other assays above

Cc1ccccc1C(=O)Nc1ccc(C(=O)N2CCCC(O)c3cc(Cl)ccc32)c(C)c1 (stereo not drawn)
active: [6] 10.6 µM
not listed: [19] | [20]
inactive: all other assays above

Cc1cc(S(=O)(=O)O)c(N)cc1Cl
not listed: [20]
inactive: all other assays above

CCCOCCC
not listed: [20]
inactive: all other assays above

CCOC(=O)c1ccccc1O
not listed: [15]
inactive: all other assays above

O=C1N(c2ccccc2)c2ccccc2C1(Cc1ccncc1)Cc1ccncc1
not listed: [20]
inactive: all other assays above

CCN1CC(CCN2CCOCC2)C(c2ccccc2)(c2ccccc2)C1=O (stereo not drawn)
inactive: all assays above

OCc1ccccc1O
inactive: all assays above
